From PubChem BioAssay
NPR2 activator = human GC-B receptor activators, primary screen, HEK293 GC-B cells, cGMP TR-FRET, EC30 CNP; Atrial natriuretic peptide receptor 2 (Homo sapiens), P20594; 0% at EC30 CNP, 100% saturating CNP; activation, % at 10 µM; actives 0.11% (n = 370,000); AID 1920062, 2024;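 active means activation at 10 µM reaching about 35% in either raw or pattern-adjusted values, limit read from the data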
Target sequence (P20594 whole entry, looked up): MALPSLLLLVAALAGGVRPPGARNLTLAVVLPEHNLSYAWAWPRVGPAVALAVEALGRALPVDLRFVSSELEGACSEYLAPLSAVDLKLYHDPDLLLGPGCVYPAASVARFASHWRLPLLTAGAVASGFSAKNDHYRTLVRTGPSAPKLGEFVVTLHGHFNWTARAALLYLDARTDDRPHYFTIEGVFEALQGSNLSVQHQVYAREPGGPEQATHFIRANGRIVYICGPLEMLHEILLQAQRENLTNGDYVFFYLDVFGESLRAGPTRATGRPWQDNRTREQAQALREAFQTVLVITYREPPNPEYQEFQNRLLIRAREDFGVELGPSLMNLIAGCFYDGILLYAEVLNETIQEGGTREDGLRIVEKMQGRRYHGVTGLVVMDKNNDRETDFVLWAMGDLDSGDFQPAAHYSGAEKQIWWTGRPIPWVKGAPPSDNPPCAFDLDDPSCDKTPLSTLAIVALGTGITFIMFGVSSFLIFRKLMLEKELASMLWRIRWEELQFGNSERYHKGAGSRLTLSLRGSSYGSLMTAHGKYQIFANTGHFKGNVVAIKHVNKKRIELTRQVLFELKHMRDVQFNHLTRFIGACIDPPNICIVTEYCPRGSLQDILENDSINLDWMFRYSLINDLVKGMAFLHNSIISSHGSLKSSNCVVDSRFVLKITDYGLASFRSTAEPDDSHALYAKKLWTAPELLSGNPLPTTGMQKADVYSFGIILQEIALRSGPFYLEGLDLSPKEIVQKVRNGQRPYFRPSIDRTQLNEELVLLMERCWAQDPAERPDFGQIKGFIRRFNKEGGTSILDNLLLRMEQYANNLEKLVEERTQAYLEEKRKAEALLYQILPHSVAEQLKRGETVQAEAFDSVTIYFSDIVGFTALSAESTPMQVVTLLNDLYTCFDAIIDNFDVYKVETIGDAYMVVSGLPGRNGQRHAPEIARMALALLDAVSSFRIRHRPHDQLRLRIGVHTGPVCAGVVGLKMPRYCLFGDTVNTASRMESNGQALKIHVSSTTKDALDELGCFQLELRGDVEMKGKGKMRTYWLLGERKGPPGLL
NSD2 inh = NSD2 histone methyltransferase inhibitors, primary screen, biochemical, AlphaScreen, single concentration, set 2; AID 743445, 2014; NSD2 peptide methylation, 120 min; inhibition, % at 12.5 µM; actives 0.54% (n = 310,000); in the data active means inhibition above about 50%
Efflux pump inh = inhibitors of Candida efflux pumps in yeast, primary screen, S. cerevisiae, Nile Red, multiplex. S. cerevisiae Candida pump triplex. inhibition, % at 10 µM. actives 0.44% (n = 330,000). AID 485275, 2010;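 active means plate passing quality check with inhibition over a set limit, or well fluorescence over plate mean plus 4 SD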;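 further: Nile Red retained in pooled yeast measured as flow cytometry median fluorescence; 0% = buffer negative control and 100% = Enniatin B positive control; higher means more Nile Red kept so more efflux inhibition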
V-ATPase pH = regulators of yeast V-ATPase proton pumping, primary screen, pHLuorin cytosolic pH fluorescence; AID 504577, 2011; response, % at 10 µM; actives 0.37% (n = 350,000); S. cerevisiae; in the data active means response mostly above about 7.3%, no sharp cut-off; inactive means mostly below about 5.4%; further: actives read high
Rce1 inhib = yeast Rce1p protease inhibitors, primary screen, biochemical, fluorescence, cell-free homogeneous. CAAX prenyl protease 2 (Saccharomyces cerevisiae (strain ATCC 204508 / S288c)), Q03530. yeast membranes, quenched prenylated peptide cleavage fluorescence. calls only. actives 0.27% (n = 290,000). AID 2563, 2010;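 active means fall in fluorescence gain of 50% or more versus controls, with final raw signal at or below 3038400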;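 further: plate controls were neutral control wells for no effect and wells lacking membranes for full effect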
GC-A act = GC-A stimulated cGMP production enhancers – HEK293 GC-A cells, cGMP TR-FRET, EC30 ANP, primary screen. Atrial natriuretic peptide receptor 1 (Homo sapiens), P16066. 0% at EC30 ANP, 100% saturating ANP. activation, % at 10 µM. actives 0.14% (n = 370,000). AID 1671463, 2021; in the data active means activation above about 40%
Yeast cmpd fluor = compound fluorescence in yeast efflux pump counter-screen | shares compounds with Efflux pump inh | S. cerevisiae AD/pABC3, flow cytometry | fluorescence ratio to DMSO, % at 10 µM | actives 4% (n = 1,700) | AID 588517;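 active means fluorescence ratio to DMSO above its plate's cutoff, the plate mean ratio plus 5 SD, cut at about 210% in these data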;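 further: unstained yeast with no Nile Red so the signal is compound autofluorescence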
CaMdr1 efflux inh = inhibitors of Candida albicans Mdr1 efflux, confirmation, flow cytometry, singleplex, Cherry Pick1 set; shares compounds with Efflux pump inh; S. cerevisiae AD/CaMDR1, Nile Red efflux; inhibition, % at 10 µM; actives 1% (n = 1,700); in the data active means inhibition above about 26%;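 further: 0% = DMSO vehicle and 100% = reference inhibitor; higher means more Nile Red retained so more efflux inhibition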
CaCdr2 efflux inh = inhibitors of Candida albicans Cdr2 efflux pump, confirmation, S. cerevisiae AD/CaCDR2, flow cytometry, cherry pick 1, singleplex | shares compounds with Efflux pump inh | Nile Red retention | Nile Red retention ratio vs DMSO, % at 10 µM | actives 4% (n = 1,700); in the data active means Nile Red retention ratio vs DMSO above about 190%;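 further: higher ratio means more blocking of Cdr2 efflux of the dye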
Cdr1 pump inh = inhibitors of Candida albicans Cdr1 efflux pump, confirmation, S. cerevisiae AD/CaCDR1, flow cytometry, cherry pick 1, singleplex. shares compounds with Efflux pump inh. Nile Red efflux. inhibition, % at 10 µM. actives 1% (n = 1,700);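 active means inhibition above the screen-wide mean plus twice its standard deviation, cut at about 32% in these data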
Numbers without * were called inactive; i = inactive; nt = no result shown; + = active, no number. Compounds with a hit are over-represented: about 1.6% of the library has one in this group of screens.

SMILES | NPR2 activator | NSD2 inh | Efflux pump inh | V-ATPase pH | Rce1 inhib | GC-A act | Yeast cmpd fluor | CaMdr1 efflux inh | CaCdr2 efflux inh | Cdr1 pump inh
Nc1cc(Cl)ccc1Oc1ccc2ccccc2c1 | -5 | 3 | 0 | 16* | i | 5 | nt | nt | nt | nt
COc1cc(OC)cc(C(=O)Nc2sc3c(c2C(N)=O)CCC3)c1 | -6 | -2 | 1.4* | -1 | i | -3 | 107 | 0 | 100 | 0
OCCN1CCN(CC/C=C2/c3ccccc3Sc3ccc(C(F)(F)F)cc32)CC1 | -10 | nt | 0 | 4 | i | -20 | 110 | 0 | 112 | 0
COc1ccc(NC(=O)CSc2nnc(Cc3cccn3C)n2-c2ccc(F)cc2)cc1 | -2 | nt | 0 | 2 | i | -5 | nt | nt | nt | nt
COc1ccc(/C=C2/C(=O)N(c3ccccc3)N=C2C)cc1 | nt | 12 | 0 | 5 | i | nt | nt | nt | nt | nt
O=C(COc1ccc(Cl)cc1Cl)NC1CCSC1=O (stereo not given) | -4 | -3 | 1.7* | 0 | i | 4 | 98 | 0 | 106 | 0
O=C(COC(=O)c1cccnc1Nc1ccccc1F)NCCN1C(=O)CSC1=O | -2 | -1 | 0 | -4 | i | 2 | nt | nt | nt | nt
CN(CCCNC(=O)c1cc2c(Cl)nc3ccccc3c2s1)Cc1ccccc1 | -13 | 13 | 0 | 2 | i | 3 | nt | nt | nt | nt
COc1cccc(/C=C2\C(=O)N(c3cccc(C)c3)C(=O)c3ccccc32)c1 | -5 | 1 | 0 | 1 | i | 3 | nt | nt | nt | nt
CCNC(=S)N/N=C/c1ccc(OCC(=O)Nc2ccc(OC)cc2)c(OC)c1 | 55* | 8 | 0 | -1 | i | 39 | nt | nt | nt | nt
O=C(Nc1ccc(Cl)c(Cl)c1)c1cccc2c1-c1ccccc1C2=O | -1 | -1 | nt | nt | nt | -1 | nt | nt | nt | nt
CNC(=S)N/N=C/c1c(C)cccc1Cl | 2 | -4 | 0 | 0 | i | 6 | nt | nt | nt | nt
CCC(C)(C)NC(=O)C(c1cccs1)N(C(=O)c1ccn[nH]1)c1cccc(OC)c1 (stereo not given) | -8 | 1 | 0 | -3 | i | -14 | nt | nt | nt | nt
O=C(NC1CCCc2ccccc21)c1cncc(Br)c1 (stereo not given) | -8 | nt | 3.4* | -2 | i | -5 | 96 | 0 | 92 | 0
Cc1ccc(C)c(OCc2cc(C(=O)N3CCNC(=O)C3)no2)c1 | 3 | -2 | 0 | -1 | i | 1 | 103 | -1 | 90 | 0
COC(=O)[C@H](C(C)C)N(CCc1cn(CC2CCCCC2)nn1)S(=O)(=O)c1ccc(F)cc1Br | -3 | nt | nt | nt | nt | 1 | nt | nt | nt | nt
CC(C)(C)N1Cc2nnn(CC3CCCCC3)c2-c2ccccc2S1(=O)=O | -3 | nt | nt | nt | nt | -2 | nt | nt | nt | nt
CC(C)c1ccc(C(=O)Nc2cc(Cl)ccc2C(=O)O)cc1 | -10 | 1 | nt | nt | nt | -2 | nt | nt | nt | nt
CCCCCOc1ccc(NC(=O)C2OC3OC(C)(C)OC3C3OC(C)(C)OC23)cc1 (stereo not given) | -2 | -1 | 0 | 0 | i | 0 | nt | nt | nt | nt
COCCCNC(=O)C[C@H]1C[C@@]2(C(=O)OC)C(=C[C@H](C(C)C)O[C@@H]2C2CC2)N(CCc2ccc(OC)c(OC)c2)C1=O | 6 | nt | nt | nt | nt | 0 | nt | nt | nt | nt
CC1=NN(c2nc3ccccc3[nH]2)C(=O)/C1=C/N(C)C | nt | 1 | 2.4* | 1 | i | nt | 112 | 0 | 104 | 0
COc1ccc(CNC(=O)O[C@H]2CC[C@@]34CCCN3C(=O)CCC[C@H]4C2)cc1OC | -2 | nt | nt | nt | nt | 1 | nt | nt | nt | nt
Cc1ccc(N=C2NC(=O)/C(=C\c3cccs3)S2)cc1C | 2 | -1 | 6.8* | 1 | i | 3 | 101 | 0 | 134 | 0
O=C1c2cccc3c([N+](=O)[O-])ccc(c23)C(=O)N1O | -6 | 10 | 4.1* | -4 | i | -10 | 138 | 1 | 262* | 1
O=C1CCC[C@H]2C[C@H](NCc3ccccc3F)CC[C@]23CCCN13 | -4 | nt | nt | nt | nt | 3 | nt | nt | nt | nt
SMILES | NPR2 activator | NSD2 inh | Efflux pump inh | V-ATPase pH | Rce1 inhib | GC-A act | Yeast cmpd fluor | CaMdr1 efflux inh | CaCdr2 efflux inh | Cdr1 pump inh
Oc1ccc(Cl)cc1C=Nc1ccc2c3c(cccc13)CC2 | 1 | -1 | 4.4* | -8 | i | 6 | 87 | 0 | 97 | 0
CC(=O)N1CCN(c2cc(C)nc3nc(C)nn23)CC1 | -1 | -9 | nt | nt | nt | 0 | nt | nt | nt | nt
Cc1cc(NS(=O)(=O)c2ccc(NC(=O)C(CC(C)C)N3C(=O)c4ccccc4C3=O)cc2)nc(C)n1 (stereo not given) | 1 | -4 | 0.9* | 3 | i | 5 | 100 | 0 | 97 | 0
CCOC(=O)C1NN=C(C(=O)c2ccccc2)C1c1ccc(OC)cc1 (stereo not given) | 1 | 0 | 1.4* | -1 | i | 0 | 100 | 0 | 112 | 0
Cc1ccc(/C=c2\sc3nc(-c4ccco4)nn3c2=O)o1 | nt | nt | 0 | -4 | i | nt | nt | nt | nt | nt
C=CCCC(=O)N[C@H]1CC[C@@]23CCCN2C(=O)CCC[C@H]3[C@H]1CCC | -2 | nt | nt | nt | nt | -6 | nt | nt | nt | nt
C/C(=N\Nc1ncnc2sc(C)c(C)c12)c1ccccn1 | 2 | 33 | 30* | 70* | i | 8 | 80 | 0 | 135 | 5
